Data as given in PubChem BioAssay AID652018 (The Scripps Research Institute Molecular Screening Center, 2013).
Activity calls are given as the source filed them.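 The calls were made as follows: active = at least 50% inhibition of LYPLA1 or LYPLA2 at 300 nM, with no off-target enzyme hit at any dose; inactive = under 50% inhibition on both enzymes, or any off-target hit.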

Test system: Anti-Targets
Assay: LYPLA1 inhibitor selectivity over serine hydrolases, late-stage follow-up, selectivity assay for LYPLA1 inhibitor project, cell lysate, competitive ABPP, HEK293T proteome, set 2 (AID 652018)
Conditions: competitive ABPP FP-PEG-Rh gel; anti-targets hit, at 10 µM

Row | SMILES | anti-target count | outcome
1 | COc1ccc(N2CCN(C(=O)n3nc(Br)c(Br)n3)CC2)cc1 | 2 | active
2 | O=C(CN1CCN(C(=O)n2cc(-c3ccc(OC(F)(F)F)cc3)nn2)CC1)Nc1cc(C(F)(F)F)ccc1Cl | 0 | inactive
3 | O=C(CN1CCN(C(=O)n2cncn2)CC1)Nc1cc(C(F)(F)F)ccc1Cl | 0 | inactive
4 | COc1ccc(N2CCN(C(=O)n3nccn3)CC2)cc1 | 0 | inactive
5 | O=C(CN1CCN(C(=O)n2ncc(C(O)(c3ccccc3)c3ccccc3)n2)CC1)Nc1cc(C(F)(F)F)ccc1Cl | 1 | active
6 | COc1ccc(N2CCN(C(=O)n3ncc(C(O)(c4ccccc4)c4ccccc4)n3)CC2)cc1 | 1 | active
7 | O=C(CN1CCN(C(=O)n2ncc(-c3ccc(OC(F)(F)F)cc3)n2)CC1)Nc1cc(C(F)(F)F)ccc1Cl | 0 | inactive
8 | COc1ccc(N2CCN(C(=O)n3cc(C(O)(c4ccccc4)c4ccccc4)nn3)CC2)cc1 | 2 | active
9 | O=C(CN1CCN(C(=O)n2ncc(-c3ccc(Br)cc3)n2)CC1)Nc1cc(C(F)(F)F)ccc1Cl | 0 | inactive
10 | O=C(N1CCN(c2ccc(Br)cc2)CC1)n1ncc(C(O)(c2ccccc2)c2ccccc2)n1 | 0 | inactive
11 | O=C(CN1CCN(C(=O)n2cc(C(O)(c3ccccc3)c3ccccc3)nn2)CC1)Nc1cc(C(F)(F)F)ccc1Cl | 0 | inactive
12 | O=C(N1CCN(c2ccc(Cl)c(Cl)c2)CC1)n1ncc(C(O)(c2ccccc2)c2ccccc2)n1 | 0 | inactive
13 | O=C(CN1CCN(C(=O)n2cc(-c3ccc(-c4ccccc4)cc3)nn2)CC1)Nc1cc(C(F)(F)F)ccc1Cl | 0 | inactive
14 | COc1ccc(N2CCN(C(=O)n3ncc(-c4ccccc4)n3)CC2)cc1 | 0 | inactive
15 | O=C(CN1CCN(C(=O)n2nc(Br)c(Br)n2)CC1)Nc1cc(C(F)(F)F)ccc1Cl | 0 | inactive
16 | O=C(CN1CCN(C(=O)n2nc(Br)nc2Br)CC1)Nc1cc(C(F)(F)F)ccc1Cl | 0 | inactive
17 | COc1ccc(N2CCN(C(=O)n3cc(-c4ccc(OC(F)(F)F)cc4)nn3)CC2)cc1 | 0 | inactive
18 | COc1ccc(N2CCN(C(=O)n3nc(Br)nc3Br)CC2)cc1 | 0 | inactive
19 | COc1ccc(N2CCN(C(=O)n3ncc(-c4ccc(OC(F)(F)F)cc4)n3)CC2)cc1 | 0 | inactive
20 | COc1ccc(N2CCN(C(=O)n3ccnn3)CC2)cc1 | 0 | inactive
21 | O=C(CN1CCN(C(=O)n2ncc(-c3ccc(-c4ccccc4)cc3)n2)CC1)Nc1cc(C(F)(F)F)ccc1Cl | 0 | inactive
22 | O=C(CN1CCN(C(=O)n2nccn2)CC1)Nc1cc(C(F)(F)F)ccc1Cl | 0 | inactive
23 | COc1ccc(N2CCN(C(=O)n3cncn3)CC2)cc1 | 0 | inactive
